TLR4-MyD88 BLA: inhibitors of TLR4-MyD88 association in cells, primary screen, cell-based, HeLa CL3-4, BLA complementation, FRET ratio. 0.18% of 200,000 active. HeLa CL3-4 TLR4/MyD88 BLA complementation. Toll-like receptor 4 (Homo sapiens) + Myeloid differentiation primary response protein …. inhibition, % at 8.4 µM; in the data active = inhibition above about 25%
Target sequence (O00206 whole entry, looked up): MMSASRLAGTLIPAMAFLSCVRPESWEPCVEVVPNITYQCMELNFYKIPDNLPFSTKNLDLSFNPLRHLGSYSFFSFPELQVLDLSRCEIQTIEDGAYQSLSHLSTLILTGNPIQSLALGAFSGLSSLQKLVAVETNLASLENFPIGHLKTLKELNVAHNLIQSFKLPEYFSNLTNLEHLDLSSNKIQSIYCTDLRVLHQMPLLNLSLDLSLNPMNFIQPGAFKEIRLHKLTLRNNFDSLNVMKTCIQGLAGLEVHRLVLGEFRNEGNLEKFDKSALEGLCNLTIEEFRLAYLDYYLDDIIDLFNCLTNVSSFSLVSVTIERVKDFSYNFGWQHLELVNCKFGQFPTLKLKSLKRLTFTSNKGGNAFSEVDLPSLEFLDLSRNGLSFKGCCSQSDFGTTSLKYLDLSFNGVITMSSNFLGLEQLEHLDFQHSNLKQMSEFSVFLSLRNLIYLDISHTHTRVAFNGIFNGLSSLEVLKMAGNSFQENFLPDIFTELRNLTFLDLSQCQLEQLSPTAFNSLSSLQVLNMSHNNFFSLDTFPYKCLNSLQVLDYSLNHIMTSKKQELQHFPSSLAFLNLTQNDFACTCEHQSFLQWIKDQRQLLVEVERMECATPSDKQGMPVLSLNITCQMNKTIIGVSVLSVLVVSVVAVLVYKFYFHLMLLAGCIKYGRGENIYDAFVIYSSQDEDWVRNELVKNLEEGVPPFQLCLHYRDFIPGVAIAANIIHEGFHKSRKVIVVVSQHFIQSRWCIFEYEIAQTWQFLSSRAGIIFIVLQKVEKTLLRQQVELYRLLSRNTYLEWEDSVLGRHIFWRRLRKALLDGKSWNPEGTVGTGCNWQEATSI
Target sequence (Q99836 whole entry, looked up): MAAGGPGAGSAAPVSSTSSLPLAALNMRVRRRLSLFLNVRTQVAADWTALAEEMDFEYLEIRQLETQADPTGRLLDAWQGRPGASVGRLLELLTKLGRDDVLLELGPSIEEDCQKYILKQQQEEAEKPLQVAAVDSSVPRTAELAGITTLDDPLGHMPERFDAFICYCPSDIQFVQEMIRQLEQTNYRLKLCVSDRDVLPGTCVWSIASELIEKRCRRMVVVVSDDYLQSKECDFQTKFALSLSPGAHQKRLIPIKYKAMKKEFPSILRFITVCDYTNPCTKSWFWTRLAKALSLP
NOD2 RIPK2 PPI: NOD2-RIPK2 binding disruptors in cells, primary screen, fluorescence, CHO cells, BLA complementation; CCF4 ratio; inhibition, % at 4.98 µM; Receptor-interacting serine/threonine-protein kinase 2 (Homo sapiens), O43353; 0.38% of 360,000 active; in the data active = inhibition above about 21%
Myeloid diff MLP: induction of myeloid progenitor differentiation, primary screen, cell-based, flow cytometry, MLPCN library; ER-HoxA9 myeloid progenitors, lysozyme-GFP differentiation; calls only at 10 µM; 1% of 360,000 active; AID 624256, 2012;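 active = normalized GFP-positive differentiation at or above the plate's own cutoff, the solvent-only control mean plus 3 SD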;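 note: cells exposed to compound for four days before flow analysis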
TLR9-MyD88 block: inhibitors of TLR9-MyD88 association in cells, primary screen, cell-based, CHO, BLA complementation, fluorescence. 0.21% of 340,000 active. AID 504734, 2011. inhibition, % at 4.98 µM. Toll-like receptor 9 (Homo sapiens) + Myeloid differentiation primary response protein …. CCF4 FRET ratio;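 active = inhibition above the mean over all tested compounds plus 3 SD, cut at about 21% in these data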
ABCB6 inh MLPCN: ABCB6 transporter inhibitors, primary screen, K562-ABCB6 cells, flow cytometry, MLPCN library; AID 602162, 2011; fluorescence ratio to DMSO, % at 10 µM; K562-ABCB6 porphyrin accumulation, 1 h; hits give low values; ATP-binding cassette sub-family B member 6 (Homo sapiens), Q9NP58; 0.19% of 360,000 active;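 active = fluorescence ratio to DMSO below 75%, the collection mean minus 3 SD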;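 note: signal is porphyrin accumulated inside mitochondria; lower ratio means ABCB6 inhibition with less porphyrin fluorescence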
TLR4-MyD88 conf: TLR4-MyD88 association inhibitors, retest, confirmation, cell-based, HeLa CL3-4, BLA complementation, FRET ratio; shares compounds with TLR4-MyD88 BLA; 50% of 350 active; CCF4 FRET ratio; inhibition, % at 8.4 µM;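 active = mean inhibition across three repeat runs above about 25% carried over from the earlier screen, limit read from the data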
BLA inhibitor ct: inhibits beta-lactamase activity, counter-screen to TLR4-MyD88 binding inhibitors; shares compounds with TLR4-MyD88 BLA; 63% of 350 active; HeLa BLA reporter, CCF4 FRET ratio; AID 1237; inhibition, % at 8.4 µM;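 active = mean inhibition over three repeats above about 26% taken from the earlier screen, limit read from the data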;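 note: HeLa cells stably expressing beta-lactamase reporter as counterscreen for TLR4-MyD88 inhibitors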
Of the large screens only hits and unclear results are named; the others gave an inactive call (follow-up assays come after a bar, where shown). An excerpt weighted towards active compounds, which were near 1.7% of everything screened.

O=c1c(/C=N/Nc2ccccc2)c(Sc2nnnn2-c2ccccc2)nc2ccccn12	none
COc1ccc2[nH]c(C(=O)O)c(CCN3C(=O)c4cccc([N+](=O)[O-])c4C3=O)c2c1	none (no result: TLR4-MyD88 BLA)
Cc1cc(C(=O)N2CCc3ccccc3C2)on1	none (no result: TLR4-MyD88 BLA)
O=C(O)CN1C(=O)C2(OCCO2)c2cc(Br)ccc21	none (no result: TLR4-MyD88 BLA)
CN(C)c1ccc(/C=C/C(O)=C2/C(=O)N(C)C3(C)CC2c2ccccc2O3)cc1 (centres undefined)	TLR4-MyD88 BLA 49 (no result: NOD2 RIPK2 PPI, Myeloid diff MLP, TLR9-MyD88 block, ABCB6 inh MLPCN) | TLR4-MyD88 conf 35 | BLA inhibitor ct 68
COc1ccccc1N1CCN(C(=O)COc2cc(C)cc(C)c2)CC1	TLR4-MyD88 BLA 26 | TLR4-MyD88 conf inactive | BLA inhibitor ct inactive
O=C(NCCCNCc1ccccc1)c1ccncc1	none
CCOC(=O)c1c(C)[nH]c(C2=NNC(=Nc3ccccc3)SC2)c1C	none
COc1ccc(C)cc1S(=O)(=O)N1CCN(S(=O)(=O)c2cc(C)ccc2OC)C(C)C1 (centres undefined)	TLR4-MyD88 BLA 27 | TLR4-MyD88 conf inactive | BLA inhibitor ct inactive
O=c1cc(-c2c(F)c(F)c(F)c(F)c2F)oc2c(F)c(F)c(F)c(F)c12	TLR4-MyD88 BLA 42 (no result: NOD2 RIPK2 PPI, Myeloid diff MLP, TLR9-MyD88 block, ABCB6 inh MLPCN) | TLR4-MyD88 conf 38 | BLA inhibitor ct inactive
Oc1sc(C=Nc2ccccc2)c2ccccc12	TLR4-MyD88 BLA 27 | TLR4-MyD88 conf inactive | BLA inhibitor ct 39
O=C(/C=C/c1ccccc1Cl)Nn1cnc2ccccc2c1=O	none
COc1ccc(/C(C)=N/NC(=O)c2ccc(CSc3cccc4cccnc34)cc2)cc1OC	none
O=C(CSc1nc2ccccc2c(=O)n1-c1ccccc1)NCc1ccc2c(c1)OCO2	none
COc1ccc(C2C=C(c3ccccc3)Nc3nc(NC(C)=O)nn32)cc1 (centres undefined)	TLR4-MyD88 BLA 36 (no result: NOD2 RIPK2 PPI, Myeloid diff MLP, TLR9-MyD88 block, ABCB6 inh MLPCN) | TLR4-MyD88 conf 31 | BLA inhibitor ct 56
COc1ccc(-c2ccc3c(N)c(C(=O)c4ccc(OC)c(OC)c4)sc3n2)cc1	TLR4-MyD88 BLA 27 | TLR4-MyD88 conf inactive | BLA inhibitor ct 45
O=C(/C=C/c1c(F)cccc1Cl)NCc1ccc2c(c1)OCO2	none (no result: TLR4-MyD88 BLA)
COc1ccc(-c2cc(C(F)(F)F)n3ncc(C(=O)Nc4c(C)n(C)n(-c5ccccc5)c4=O)c3n2)cc1	none (no result: NOD2 RIPK2 PPI, Myeloid diff MLP, TLR9-MyD88 block, ABCB6 inh MLPCN)
O=C(Sc1cccc2cccnc12)c1ccc(F)cc1	TLR4-MyD88 BLA 29 (no result: NOD2 RIPK2 PPI, Myeloid diff MLP, TLR9-MyD88 block, ABCB6 inh MLPCN) | TLR4-MyD88 conf 26 | BLA inhibitor ct 40
CCCCNC(=O)CSc1nc2ccsc2c(=O)n1C1CCN(C(=O)OCC)CC1	TLR4-MyD88 BLA 48 | TLR4-MyD88 conf inactive | BLA inhibitor ct inactive
C[C@H]1CN([C@@H](C)CO)C(=O)CCCn2nncc2CO[C@@H]1CN(C)S(=O)(=O)c1ccc2ccccc2c1	none (no result: TLR4-MyD88 BLA)
CCOC(=O)c1ccoc1CSCc1ccc(C(=O)OC)o1	TLR4-MyD88 BLA 27 | TLR4-MyD88 conf inactive | BLA inhibitor ct inactive
CC(=Nc1ccccc1)C1=C(O)C(CC(C)C)NC1=O (centres undefined)	none (no result: TLR4-MyD88 BLA)
CCOc1ccc(C2C=C(c3ccc(F)cc3)Nc3ncnn32)cc1 (centres undefined)	TLR4-MyD88 BLA 26 | TLR4-MyD88 conf inactive | BLA inhibitor ct 53
Nc1cc(-c2ccccc2)nn1Cc1ccc(Cl)cc1	TLR4-MyD88 BLA 28 | TLR4-MyD88 conf inactive | BLA inhibitor ct inactive
CC1=NOC(=O)/C1=C\c1ccc(-c2ccc(Cl)cc2Cl)o1	TLR4-MyD88 BLA 28 | TLR4-MyD88 conf inactive | BLA inhibitor ct inactive
CCOc1ccc(C(C)(C)C)cc1S(=O)(=O)N1CCOCC1	TLR4-MyD88 BLA 27 | TLR4-MyD88 conf inactive | BLA inhibitor ct inactive
CC(=O)Nc1sc(C)c(C)c1C(=O)OCC(=O)NC(C)c1ccccc1 (centres undefined)	none (no result: TLR4-MyD88 BLA)
CCOc1ccc(C2C=C(c3ccccc3)Nc3ncnn32)cc1 (centres undefined)	TLR4-MyD88 BLA 27 (no result: NOD2 RIPK2 PPI, Myeloid diff MLP, TLR9-MyD88 block, ABCB6 inh MLPCN) | TLR4-MyD88 conf inactive | BLA inhibitor ct 41
Fc1cccc(-c2nnn3c2nc(Cl)c2ccccc23)c1	TLR4-MyD88 BLA 35 (no result: Myeloid diff MLP) | TLR4-MyD88 conf 58 | BLA inhibitor ct 41
CC1CC(=O)c2c(cc3c(-c4c(O)cc(O)c5c(O)c6c(cc45)OC(C)CC6=O)c(O)cc(O)c3c2O)O1 (centres undefined)	TLR4-MyD88 BLA 42, NOD2 RIPK2 PPI 23 | TLR4-MyD88 conf 44 | BLA inhibitor ct 65
CC(C)CN(CCCNC(=O)CN1C(=O)COc2ccc(S(=O)(=O)N3CCOCC3)cc21)CC(C)C	none (no result: TLR4-MyD88 BLA)
O=S(=O)(Nc1cc(Sc2cccc3cccnc23)c(O)c2ccccc12)c1ccc(F)cc1	TLR4-MyD88 BLA 29 (no result: NOD2 RIPK2 PPI, Myeloid diff MLP, TLR9-MyD88 block, ABCB6 inh MLPCN) | TLR4-MyD88 conf 25 | BLA inhibitor ct 32
CCOC(=O)C1=C(C)N=c2s/c(=C\c3ccc(OC(C)=O)c(OCC)c3)c(=O)n2C1/C=C/c1ccccc1 (centres undefined)	TLR4-MyD88 BLA 54 | TLR4-MyD88 conf 26 | BLA inhibitor ct inactive
N#Cc1c(NC(=S)NC(=O)c2ccccc2)sc2c1CCC2	none
O=C(Nc1cccc2ccccc12)/C(=C/c1cccc([N+](=O)[O-])c1)NC(=O)c1cccs1	none
O=C(CSc1nnc(CNc2cccc(C(F)(F)F)c2)n1Cc1ccco1)NCc1ccco1	TLR4-MyD88 BLA 26 | TLR4-MyD88 conf inactive | BLA inhibitor ct inactive
Cc1ccc(C)c(N(CC(=O)N/N=C/c2ccc(-c3ccc([N+](=O)[O-])cc3)o2)S(=O)(=O)c2ccccc2)c1	TLR4-MyD88 BLA 55 | TLR4-MyD88 conf 58 | BLA inhibitor ct 87
c1ccc(-c2cn3nc(-c4ccccc4)c(-c4ccccc4)nc3n2)cc1	TLR4-MyD88 BLA 52 | TLR4-MyD88 conf 43 | BLA inhibitor ct 73
CCn1c(SCC(=O)NCc2ccccc2)nc2nc3c(cc2c1=O)CCCC3	TLR4-MyD88 BLA 25 | TLR4-MyD88 conf inactive | BLA inhibitor ct inactive
Cc1cc(C)n(CCC(=O)N2c3ccccc3CC2C)n1 (centres undefined)	none (no result: TLR4-MyD88 BLA)
O=C(Nc1ccccc1C(=O)Nc1ccc(Br)cn1)c1cccc([N+](=O)[O-])c1	Myeloid diff MLP inconclusive (no result: TLR4-MyD88 BLA)
O=Cc1ccc(OC(=O)/C=C/c2ccccc2)cc1	none (no result: TLR4-MyD88 BLA)
C[C@@H]1CN([C@H](C)CO)S(=O)(=O)c2ccc(C#Cc3cccc(F)c3)cc2O[C@@H]1CN(C)C(=O)CN1CCOCC1	none (no result: TLR4-MyD88 BLA)
O=C1c2cccc3c(N4CCCCC4)ccc(c23)C(=O)N1c1ccc(O)cc1	TLR4-MyD88 BLA 31, Myeloid diff MLP active | TLR4-MyD88 conf 30 | BLA inhibitor ct 48
